The structures appear in SMILES notation. Active and inactive are the calls of the source.

Assay [1] is described as follows: small molecules captured by biotinylated probe aFSTL3 – biochemical, small-molecule microarray, fluorescence 635/667, stem cell growth factor project, primary screen (AID 1064).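 Further: measures binding of the biotinylated anti-FSTL3 antibody to printed compounds.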 Conditions: higher = more signal.
Assay [2] is described as follows: binders from COS7 lysate, DM2A8 probe, primary screen, torsin A project, cell lysate, small-molecule microarray, fluorescence 635/667 (AID 1065). The settings on record: higher = more signal, COS7 lysate expressing mutant human TOR1A.
Assay [3] can be described thus: small molecules captured by biotinylated probe aFGF2 – biochemical, small-molecule microarray, fluorescence 635/667, stem cell growth factor project, primary screen (AID 1067).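 Further: measures binding of biotinylated aFGF2 protein to printed compounds on slides; z-score merges feature fluorescence and signal-to-noise across triplicate slides.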 The settings on record: higher = more signal.
Assay [4] can be described thus: small molecules captured by biotinylated probe aFGF10 – biochemical, small-molecule microarray, fluorescence 635/667, stem cell growth factor project, primary screen (AID 1071).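 Further: score merges 667 nm spot intensity and signal to noise from triplicate slides.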 Conditions: higher = more signal.
Assay [5] deals with Neurogenic locus notch homolog protein 2 (Homo sapiens) (UniProt Q04721). As to the kind of experiment: small molecules binding Notch2 protein – biochemical, small-molecule microarray, 635 nm fluorescence, stem cell growth factors, primary screen (AID 1073). Conditions: higher = more signal.
Assay [6] concerns the target Pro-neuregulin-1, membrane-bound isoform (Homo sapiens) (UniProt Q02297). As to the kind of experiment: small molecules binding neuregulin-1 protein – biochemical, small-molecule microarray, fluorescence 635/667, psychiatric disease protein project, primary screen (AID 1075).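 Further: score combines 667 nm spot fluorescence with signal to noise.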 Conditions: NRG1 binding, 635 nm fluorescence, higher = more signal.
Assay [7] concerns Neuregulin-1 EGF-like domain. As to the kind of experiment: small molecules binding NRG1 EGF domain – biochemical, small-molecule microarray, 635 nm fluorescence, primary screen (AID 1081).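 Further: binding of the protein to compounds printed on small-molecule microarray slides.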 The settings on record: higher = more signal.
Assay [8] in a line: FRG1 expression reporter modulators in myotubes – cell-based, C2C12 myotubes, firefly/Renilla luciferase, luminescence, FRG1 inhibition for FSHD, primary screen (AID 1084). The settings on record: FRG1 promoter luciferase, higher = more signal, called active from +8 up or from −8 down.
Assay [9] is described as follows: small molecules captured by biotinylated probe aFST – biochemical, small-molecule microarray, fluorescence 635/667, stem cell growth factor project, primary screen (AID 1086).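 Further: score merges 667 nm fluorescence with signal-to-noise of each printed compound spot.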 Conditions: higher = more signal.
Assay [10] in a line: binders of probe aHhip on microarray, primary screen, stem cell growth factor project, biochemical, small-molecule microarray, fluorescence 635/667 (AID 1087).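 Further: score merges spot fluorescence at 667nm with spot signal to noise ratio.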 Conditions: higher = more signal.
Assay [11] has as its system PRMT1 (protein arginine N-methyltransferase 1). As to the kind of experiment: small molecules binding arginine methyltransferase PRMT1 – biochemical, small-molecule microarray, 635 nm fluorescence, primary screen (AID 1088).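 Further: binding of Prmt1 protein to compounds spotted on small-molecule microarray slides.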 The settings on record: higher = more signal.
Assay [12] is described as follows: growth effects on S. cerevisiae YJM789 – YJM789 clinical isolate, OD600, 24 h, basal, primary screen (AID 1089).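 Further: growth of clinical yeast isolate S. cerevisiae YJM 789 seeded 1000 cells per well; test concentration not given here.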 Conditions: higher = more signal, called active from +8 up or from −8 down.
Assay [13] is described as follows: S. pombe growth modifiers, basal conditions – strain 972, OD600, 24 h, no modulator, primary screen (AID 1090).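 Further: basal condition with compound alone and no growth modifier present; test concentration not given here.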 Conditions: S. pombe 972 growth, higher = more signal, called active from +8 up or from −8 down.
Assay [14] is described as follows: budding yeast growth modifiers under rapamycin – strain BY4716, OD600, 96 h, primary screen (AID 1091). Further: test concentration not given here. The settings on record: S. cerevisiae BY4716 + rapamycin, higher = more signal, called active from +8 up or from −8 down.
Assay [15] has as its target Torsin-1A-interacting protein 2 (Homo sapiens) (UniProt Q8NFQ8). As to the kind of experiment: small molecules binding lysate-expressed LULL1 – cell lysate, human LULL1 lysate, 635/667 nm fluorescence, primary screen (AID 1092).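 Further: score merges per-feature 667 nm fluorescence with signal-to-noise.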 Conditions: small-molecule microarray, hLULL1 lysate binding, 635 nm fluorescence; higher = more signal.
A short description of assay [16]: optical density change of DRC41 E. coli – strain DRC41, OD650, 24 h, E. coli filamentation project, primary screen (AID 1093).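 Further: MC1000 strain lacking acrAB efflux and sulA so SOS filamentation is blocked; test concentration not given here.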 Conditions: E. coli DRC41 growth, higher = more signal, called active from +8 up or from −8 down.
Assay [17] is described as follows: probe aLefty2 binding to arrayed compounds – biochemical, biotinylated probe, 635/667 nm fluorescence, primary screen (AID 1094).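 Further: score merges spot fluorescence near 667 nm with spot signal-to-noise ratio.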 The settings on record: small-molecule microarray, higher = more signal.
The subject of assay [18] is Noggin (protein binding on small-molecule microarray). As to the kind of experiment: small molecules binding Noggin protein – biochemical, 635/667 nm fluorescence, primary screen (AID 1095).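 Further: score merges 667 nm feature fluorescence with signal to noise over triplicate slides.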 Conditions: 635 nm fluorescence, higher = more signal.
The target of assay [19] is Neurogenic locus notch homolog protein 3 (Homo sapiens) (UniProt Q9UM47). As to the kind of experiment: small molecules binding NOTCH3 protein – biochemical, 635/667 nm fluorescence, primary screen (AID 1096). The settings on record: small-molecule microarray, 635 nm fluorescence, higher = more signal.
Assay [20] in a line: probe aEGFR binding to arrayed compounds – biochemical, biotinylated probe, 635/667 nm fluorescence, primary screen (AID 1097).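 Further: probe is a biotinylated anti-EGFR antibody binding compounds printed on slides; score combines fluorescence near 667 nm and signal to noise of each spot.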 Conditions: small-molecule microarray, higher = more signal.

Chain of Neurogenic locus notch homolog protein 3 (Homo sapiens) (Q9UM47 whole entry, looked up): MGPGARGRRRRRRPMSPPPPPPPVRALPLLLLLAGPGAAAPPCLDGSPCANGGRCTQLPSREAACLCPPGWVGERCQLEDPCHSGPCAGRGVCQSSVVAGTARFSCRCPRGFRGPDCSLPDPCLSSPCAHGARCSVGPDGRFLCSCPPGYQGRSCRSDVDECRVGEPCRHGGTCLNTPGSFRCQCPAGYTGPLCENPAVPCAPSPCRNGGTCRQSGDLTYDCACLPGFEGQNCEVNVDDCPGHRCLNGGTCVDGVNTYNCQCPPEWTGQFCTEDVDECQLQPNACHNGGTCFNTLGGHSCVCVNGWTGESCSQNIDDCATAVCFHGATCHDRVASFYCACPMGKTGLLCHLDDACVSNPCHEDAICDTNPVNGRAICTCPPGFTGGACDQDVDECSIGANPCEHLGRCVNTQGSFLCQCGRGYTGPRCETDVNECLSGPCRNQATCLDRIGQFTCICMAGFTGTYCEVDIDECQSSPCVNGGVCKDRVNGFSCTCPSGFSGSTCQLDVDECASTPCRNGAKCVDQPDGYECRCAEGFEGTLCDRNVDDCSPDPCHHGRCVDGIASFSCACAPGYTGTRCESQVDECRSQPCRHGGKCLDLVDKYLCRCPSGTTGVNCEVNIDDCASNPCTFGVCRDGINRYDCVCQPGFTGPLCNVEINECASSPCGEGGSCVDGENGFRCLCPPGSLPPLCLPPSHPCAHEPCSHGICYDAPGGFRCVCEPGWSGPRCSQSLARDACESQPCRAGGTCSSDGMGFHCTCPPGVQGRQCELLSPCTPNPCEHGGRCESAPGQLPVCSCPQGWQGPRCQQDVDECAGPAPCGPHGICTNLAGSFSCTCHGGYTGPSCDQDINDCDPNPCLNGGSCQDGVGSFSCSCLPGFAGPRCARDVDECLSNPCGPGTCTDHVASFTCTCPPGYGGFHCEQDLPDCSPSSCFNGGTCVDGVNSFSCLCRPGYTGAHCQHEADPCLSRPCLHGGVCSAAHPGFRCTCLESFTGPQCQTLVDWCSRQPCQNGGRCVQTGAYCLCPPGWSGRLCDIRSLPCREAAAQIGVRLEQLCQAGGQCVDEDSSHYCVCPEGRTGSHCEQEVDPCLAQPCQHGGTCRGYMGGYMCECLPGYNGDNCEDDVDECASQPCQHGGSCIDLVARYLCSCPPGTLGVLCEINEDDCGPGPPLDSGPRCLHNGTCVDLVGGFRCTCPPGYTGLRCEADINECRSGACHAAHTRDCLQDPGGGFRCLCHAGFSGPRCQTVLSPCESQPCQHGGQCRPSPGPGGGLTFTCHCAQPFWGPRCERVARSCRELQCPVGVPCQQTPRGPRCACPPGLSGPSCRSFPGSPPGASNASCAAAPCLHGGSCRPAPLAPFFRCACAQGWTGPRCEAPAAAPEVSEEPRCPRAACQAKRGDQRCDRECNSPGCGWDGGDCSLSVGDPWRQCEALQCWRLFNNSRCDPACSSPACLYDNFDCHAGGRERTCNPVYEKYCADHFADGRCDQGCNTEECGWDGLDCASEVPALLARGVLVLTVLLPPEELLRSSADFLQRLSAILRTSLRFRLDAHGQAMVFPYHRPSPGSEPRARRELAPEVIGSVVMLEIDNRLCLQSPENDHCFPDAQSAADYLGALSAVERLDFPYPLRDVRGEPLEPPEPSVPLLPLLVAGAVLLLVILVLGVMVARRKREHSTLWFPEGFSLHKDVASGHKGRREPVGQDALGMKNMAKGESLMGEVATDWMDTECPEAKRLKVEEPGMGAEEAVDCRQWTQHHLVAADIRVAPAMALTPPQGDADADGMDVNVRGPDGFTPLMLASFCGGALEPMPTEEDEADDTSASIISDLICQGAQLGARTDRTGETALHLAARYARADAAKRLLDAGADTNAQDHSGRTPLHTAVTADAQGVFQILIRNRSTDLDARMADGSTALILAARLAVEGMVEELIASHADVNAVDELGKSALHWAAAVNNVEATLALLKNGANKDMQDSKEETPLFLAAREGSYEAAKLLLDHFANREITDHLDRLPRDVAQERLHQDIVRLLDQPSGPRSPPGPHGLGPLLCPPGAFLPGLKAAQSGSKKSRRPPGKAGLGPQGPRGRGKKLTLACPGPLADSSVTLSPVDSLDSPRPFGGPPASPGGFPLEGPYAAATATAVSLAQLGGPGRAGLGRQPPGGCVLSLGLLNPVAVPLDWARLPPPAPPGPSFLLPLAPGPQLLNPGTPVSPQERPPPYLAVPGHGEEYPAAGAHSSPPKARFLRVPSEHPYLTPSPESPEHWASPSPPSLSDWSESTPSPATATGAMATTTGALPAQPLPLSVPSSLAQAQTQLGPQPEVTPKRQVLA
Chain of Pro-neuregulin-1, membrane-bound isoform (Homo sapiens) (Q02297 whole entry, looked up, the tested form may be a part, canonical isoform): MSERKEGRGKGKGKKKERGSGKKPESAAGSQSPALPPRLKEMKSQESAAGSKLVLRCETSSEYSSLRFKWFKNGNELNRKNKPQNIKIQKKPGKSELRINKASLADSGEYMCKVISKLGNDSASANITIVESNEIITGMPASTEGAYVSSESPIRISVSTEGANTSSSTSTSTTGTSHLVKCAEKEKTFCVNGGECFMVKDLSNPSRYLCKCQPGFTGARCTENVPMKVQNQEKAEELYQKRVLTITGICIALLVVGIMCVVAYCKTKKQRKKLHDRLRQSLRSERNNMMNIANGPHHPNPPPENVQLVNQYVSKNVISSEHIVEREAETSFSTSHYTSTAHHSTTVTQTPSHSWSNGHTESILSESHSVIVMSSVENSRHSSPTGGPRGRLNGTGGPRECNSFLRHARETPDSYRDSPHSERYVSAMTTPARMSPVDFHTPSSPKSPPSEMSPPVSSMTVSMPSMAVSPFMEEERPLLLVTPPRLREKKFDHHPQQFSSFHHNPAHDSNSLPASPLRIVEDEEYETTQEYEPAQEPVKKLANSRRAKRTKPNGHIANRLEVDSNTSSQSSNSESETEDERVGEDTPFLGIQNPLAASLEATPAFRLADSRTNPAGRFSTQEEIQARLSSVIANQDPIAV
Chain of Torsin-1A-interacting protein 2 (Homo sapiens) (Q8NFQ8 whole entry, looked up): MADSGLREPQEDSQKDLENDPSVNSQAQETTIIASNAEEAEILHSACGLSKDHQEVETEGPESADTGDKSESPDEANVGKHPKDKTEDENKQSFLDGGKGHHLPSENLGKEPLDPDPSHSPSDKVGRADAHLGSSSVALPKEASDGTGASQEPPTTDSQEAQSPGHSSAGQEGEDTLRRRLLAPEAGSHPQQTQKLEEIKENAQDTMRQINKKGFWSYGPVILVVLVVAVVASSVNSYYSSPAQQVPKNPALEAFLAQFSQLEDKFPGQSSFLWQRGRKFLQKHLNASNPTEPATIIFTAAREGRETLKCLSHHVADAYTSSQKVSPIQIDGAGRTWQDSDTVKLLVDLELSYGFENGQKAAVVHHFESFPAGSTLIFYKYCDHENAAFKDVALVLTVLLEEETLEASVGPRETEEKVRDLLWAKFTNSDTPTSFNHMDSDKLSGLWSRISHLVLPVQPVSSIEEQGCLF

With `CCOC(=O)C1=CCC(c2ccco2)N(S(=O)(=O)c2ccc(C)cc2)C1` (stereo not given), the composite z-score is 0.632 in assay [1]; -0.0497 in assay [2]; 0.0061 in assay [3]; 0.864 in assay [4]; 1.62 in assay [5]; 1.46 in assay [6]. Moreover, the composite z-score in assay [7] came to 0.791; in assay [9], 0.803; in assay [10] it was 0.127; in assay [11], 1.08; in assay [15] it was 2.62; in [17], 0.18. Moreover, the composite z-score was 0.637 in [18], 1.08 in assay [19] and 0.0357 in assay [20]. The z-score in assay [8] was -2.47 (inactive); in [12], -0.949 (inactive); in assay [13] it was -0.0107 (inactive); in [14], -0.013 (inactive); in [16], 0.322 (inactive).

Take `Cc1ccc(N2C(=O)c3ccccc3[C@](C)(C(=O)NCc3ccccc3)[C@@H]2c2ccc(CO)cc2)nc1`: the composite z-score in [1] was 0.625; in assay [2] it was 0.0083; in [3], 0.0898; in assay [4] it was -0.369; in [5], -0.378; in assay [6] it was 0.64. For the same compound, the composite z-score in assay [7] worked out at 0.635; in [9], 0.0665; in assay [10] it was 1.07; in assay [11], 0.596; in assay [15], 0.945; in assay [17], 0.0781. Also, the values for the composite z-score in assay [18], in assay [19] and in [20] were 0.184, -0.456 and 0.108, respectively. Besides, the z-score in [8] was 0.101 (inactive); in assay [12] it was 0.34 (inactive); in assay [13] it was -0.72 (inactive); in [14], -0.0557 (inactive); in [16], 0.148 (inactive).

`CN(C)CCCCCCNC(=O)[C@@H]1C[C@@H]2C(=O)N[C@@H](CCCCN)C(=O)N2[C@@H]1c1ccc(O)cc1`: the composite z-score in [1] was 3.77; in [2], 1.82; in assay [3], 0.939; in assay [4], 1.2; in assay [5], 1.65; in assay [6], 2.91. Further, the composite z-score turned out to be 1.53 in assay [7]; 3.81 in assay [9]; 3.69 in [10]; 1.54 in assay [11]; 4.67 in assay [15]; 1.87 in assay [17]. The composite z-score came out at 2.25 in assay [18], 1.02 in [19] and 1.31 in [20]. In addition, the z-score in [8] is 0.918 (inactive); in assay [12] it was -0.38 (inactive); in assay [13] it was -3.54 (inactive); in assay [14], -0.958 (inactive); in assay [16], 1.98 (inactive).

With `CCOC(=O)C1=C[C@@H](C(C)(C)C)N(S(=O)(=O)c2ccc(C)cc2)[C@H]1c1ccc(C)cc1`, the composite z-score in [1] was -0.173; in assay [2] it was 0.577; in assay [3] it was 0.135; in assay [4], 1.13; in assay [5], 1.68; in [6], 0.877. In addition, the composite z-score in [7] is 0.894; in [9] it was 1.8; in [10], 0.245; in assay [11] it was 1.54; in [15], 3.25; in assay [17] it was 0.273. The figures for the composite z-score in [18], in assay [19] and in assay [20] were 0.552, 1.02 and 0.157, respectively. The z-score was -2.53 (inactive) in assay [8]; -0.582 (inactive) in assay [12]; 0.0598 (inactive) in assay [13]; 0.632 (inactive) in assay [14]; -1.38 (inactive) in assay [16].

For the compound `C[C@]1(C(=O)NCCN2CCOCC2)c2ccccc2C(=O)N(Cc2cc(F)cc(C(F)(F)F)c2)[C@H]1c1ccc(CO)cc1`, the composite z-score in assay [1] was 0.0545; in assay [2] it was 0.933; in [3], -0.141; in assay [4] it was -0.762; in assay [5], -0.387; in [6] it was 1.06. Moreover, the composite z-score in assay [7] was 1.47; in [9], 1.16; in [10] it was -0.0994; in assay [11], 1.49; in assay [15], 3.36; in [17] it was -0.0511. Moreover, the figures for the composite z-score in assay [18], in assay [19] and in [20] were 0.463, 0.572 and -0.142, respectively. Besides, the z-score in assay [8] was -1.54 (inactive); in [12], 0.006 (inactive); in [13], 0.487 (inactive); in [14], -0.837 (inactive); in [16] it was 1.47 (inactive).

(Values after PubChem BioAssay.)
